# Data as given in PubChem BioAssay AID1347074 (Center for Chemical Genomics, University of Michigan, 2019).
# In all, about 47,000 compounds went through this assay and about 2,800 (6%) were called active. Rule as the data show it: active = z-score above about 3 (passing the limit was not always enough); inactive = the rest. The full list was thinned out, with actives kept by preference.
# Target: Endoribonuclease Dicer (Homo sapiens) (UniProt Q9UPY3)
# Test: inhibitors of Dicer pre-microRNA processing, primary screen, biochemical, cat-ELCCA, chemiluminescence (AID 1347074);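 also: plate controls were vehicle for no effect and no enzyme for full effect; higher signal means more uncleaved substrate so more Dicer inhibition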
# Conditions: cat-ELCCA pre-miR-21 Dicer processing, at 25 µM, stronger effect = higher value
# Sequence of Endoribonuclease Dicer (Homo sapiens) (Q9UPY3 whole entry, looked up): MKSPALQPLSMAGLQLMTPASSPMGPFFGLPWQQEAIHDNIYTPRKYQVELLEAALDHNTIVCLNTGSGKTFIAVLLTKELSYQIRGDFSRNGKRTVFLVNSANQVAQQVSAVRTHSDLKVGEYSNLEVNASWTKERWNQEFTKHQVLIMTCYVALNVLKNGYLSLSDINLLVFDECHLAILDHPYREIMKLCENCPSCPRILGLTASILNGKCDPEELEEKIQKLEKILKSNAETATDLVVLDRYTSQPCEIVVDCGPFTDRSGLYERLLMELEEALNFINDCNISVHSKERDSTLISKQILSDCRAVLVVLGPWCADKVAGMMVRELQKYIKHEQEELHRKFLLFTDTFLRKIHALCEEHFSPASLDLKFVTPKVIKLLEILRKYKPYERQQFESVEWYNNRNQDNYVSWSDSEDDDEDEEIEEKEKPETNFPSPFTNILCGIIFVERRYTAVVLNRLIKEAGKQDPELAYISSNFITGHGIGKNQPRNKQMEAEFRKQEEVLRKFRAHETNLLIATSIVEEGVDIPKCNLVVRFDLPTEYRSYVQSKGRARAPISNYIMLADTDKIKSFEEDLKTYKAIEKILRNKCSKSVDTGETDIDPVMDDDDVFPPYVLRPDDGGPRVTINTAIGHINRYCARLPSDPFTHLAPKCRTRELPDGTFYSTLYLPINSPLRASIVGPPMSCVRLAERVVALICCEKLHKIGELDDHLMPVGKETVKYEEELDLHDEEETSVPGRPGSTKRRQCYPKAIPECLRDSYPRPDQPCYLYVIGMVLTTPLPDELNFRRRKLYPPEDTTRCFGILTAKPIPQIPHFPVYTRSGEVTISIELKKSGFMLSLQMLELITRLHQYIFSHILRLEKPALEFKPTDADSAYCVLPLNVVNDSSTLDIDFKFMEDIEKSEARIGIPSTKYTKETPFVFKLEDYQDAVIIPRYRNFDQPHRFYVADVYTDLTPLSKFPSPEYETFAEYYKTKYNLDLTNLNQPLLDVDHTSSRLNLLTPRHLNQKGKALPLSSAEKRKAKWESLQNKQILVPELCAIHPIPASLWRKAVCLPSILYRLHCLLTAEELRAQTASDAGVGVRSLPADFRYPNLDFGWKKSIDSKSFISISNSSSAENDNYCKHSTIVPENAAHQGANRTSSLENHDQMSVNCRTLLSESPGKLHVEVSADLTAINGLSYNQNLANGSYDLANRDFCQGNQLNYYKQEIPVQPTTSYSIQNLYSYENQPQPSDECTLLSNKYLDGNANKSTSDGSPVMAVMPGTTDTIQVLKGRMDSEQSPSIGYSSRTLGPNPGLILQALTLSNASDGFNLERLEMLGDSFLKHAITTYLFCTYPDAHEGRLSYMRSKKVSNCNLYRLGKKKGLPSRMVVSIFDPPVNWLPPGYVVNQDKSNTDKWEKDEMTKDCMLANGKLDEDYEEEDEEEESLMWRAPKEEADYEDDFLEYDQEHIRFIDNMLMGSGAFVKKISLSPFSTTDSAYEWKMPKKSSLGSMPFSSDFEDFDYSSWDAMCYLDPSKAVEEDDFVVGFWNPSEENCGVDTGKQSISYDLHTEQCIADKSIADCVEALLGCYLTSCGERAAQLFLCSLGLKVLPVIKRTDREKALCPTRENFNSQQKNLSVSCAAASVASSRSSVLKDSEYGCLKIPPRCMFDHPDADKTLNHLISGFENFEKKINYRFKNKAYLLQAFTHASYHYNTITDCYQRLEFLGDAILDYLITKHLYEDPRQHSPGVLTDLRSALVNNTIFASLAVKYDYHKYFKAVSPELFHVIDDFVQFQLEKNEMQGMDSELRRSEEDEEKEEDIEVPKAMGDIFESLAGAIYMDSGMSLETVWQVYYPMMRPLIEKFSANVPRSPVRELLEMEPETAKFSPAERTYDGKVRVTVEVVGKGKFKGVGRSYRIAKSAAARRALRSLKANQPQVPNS
row,Compound,z-score
1,Fc1ccccc1CN1CCN(Cc2ccc3c(c2)OCO3)CC1,-0.5 (inactive)
2,CCOc1c(Br)cc(CNCCc2c[nH]c3ccccc23)cc1OC,6.45 (active)
3,CN(C)C(=O)Oc1nnc(SCCS(=O)(=O)c2ccc(F)cc2)n1C1CC1,-1.56 (inactive)
4,Cc1cccc(-c2nc(C)cc(OC(=O)N(C)C)n2)c1,-0.47 (inactive)
5,CC[N+]1(C)CCCC(OC(=O)C(O)(c2ccccc2)c2ccccc2)C1 (stereo not given),-0.07 (inactive)
